Compound activity as filed in PubChem.
TROY signal inh – TROY signaling inhibition. 360,000 tested, 0.98% active. inhibition, % at 10 µM. Q293 LMP1-TROYcd NF-kB luciferase reporter, 4 h;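 active = compounds whose plate-normalised and pattern-corrected inhibition of the luciferase reporter signal at the single screening dose is 50% or more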
LMP1 NFkB inh – Epstein-Barr LMP1 NF-kappaB reporter inhibition; LMP1-induced NF-kappaB luciferase reporter cells, luminescence; inhibition, % at 12.5 µM; 350,000 tested, 0.69% active; AID 504558; in the data active = inhibition above about 41%; inconclusive = no clear call, values can overlap the other calls;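 also: 0% = neutral control wells and 100% = reference inhibitor control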
MITF TRPM1 inh – reduces MITF-dependent TRPM1 promoter luciferase signal; SK-MEL-5 TRPM1 promoter luciferase, 24 h; inhibition, % at 12.5 µM; 330,000 tested, 0.83% active;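 active = mean inhibition across replicates of 60% or more, whatever share of single replicates reaches that level; inconclusive = some that reach 60%, reason not given; inactive = mean inhibition across replicates below 60%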
TWEAK-Fn14 inh – blocks TWEAK-Fn14 interaction in a reporter cell assay; TWEAK-stimulated Fn14 reporter cells, luciferase luminescence, 8 h; 360,000 tested, 2% active; inhibition, % at 10 µM; in the data active = inhibition above about 50%
Peg3 promoter – reduces Peg3 promoter-driven luciferase expression in HeLa | HeLa PEG-Prom luciferase reporter, luminescence, overnight | inhibition, % at 20 µM | 360,000 tested, 1.7% active;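 active = inhibition of at least 50% at 20 µM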
Shn3 inh set2 – Schnurri-3 reporter inhibition in Clone20 osteoblasts; 360,000 tested, 0.52% active; AID 588674; inhibition, % at 12.5 µM; Clone20 osteoblast Shn3 3'UTR firefly luciferase, 24 h;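 active = mean inhibition of at least 75% with every replicate also reaching 75%; inconclusive = mean inhibition at least 75% but some replicate below; inactive = mean inhibition below 75%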;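 also: 0% = median of neutral control wells and 100% = pilot-screen positive control compound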
Numbers without * were called inactive; ? = inconclusive; . = not tested or not shown. The list is not random: actives were taken first. Their share in the collection is about 4.1%.

SMILES	TROY signal inh	LMP1 NFkB inh	MITF TRPM1 inh	TWEAK-Fn14 inh	Peg3 promoter	Shn3 inh set2
O=Cc1ccc(O)c2ncccc12	-12	59*	63*	17	39	70
CCN1CCc2c(C#N)c(N3CCOCC3)nc(NCCO)c2C1	0	3	4	-4	3	-4
C=C1C(=O)c2sccc2C(c2ccc(OC)c(OC)c2)C1COC(C)=O (centres undefined)	69*	79*	98*	100*	105*	99*
Cc1ccc2c(c1)nc(-n1nc(C)cc1C)c1nnnn12	-28	-25	13	-3	-26	-11
CCN(CC)S(=O)(=O)c1cccc(C(=O)NCCc2ccccc2)c1	-11	-24	-43	7	-222	-20
COc1ccccc1-c1noc(CCCC(=O)NC2CCCC2)n1	12	-5	14	2	-7	0
Cc1nn(-c2ccccn2)c2c1C(c1ccccc1Cl)C1=C(N2)c2ccccc2C1=O (centres undefined)	16	10	24	50*	36	-11
c1ccc2c(-c3cccc4nccn34)cncc2c1	31	.	.	52*	3	13
COc1ccc(NC(=O)CSc2nc3nc(-c4cccs4)cc(C(F)(F)F)c3c(=O)[nH]2)c(OC)c1	17	-8	-1	-7	3	18
Cc1nnc(SCC(=O)Nc2sc3c(c2C(N)=O)CCC(C)C3)[nH]c1=O (centres undefined)	14	-2	5	-13	2	-9
Cc1cc(C)c(S(=O)(=O)N2CCN(C(=O)CCOc3ccccc3C)CC2)c(C)c1	25	64*	.	-34	21	9
O=C1C=C(N(CCO)Cc2ccccc2)c2ccccc2C1=O	5	17	106*	37	38	-19
COc1cccc(/C=C2\Sc3ccc(C(=O)NCc4cccnc4)cc3N(C)C2=O)c1	18	21	2	4	19	-1
CCOc1cccc(CN2CCN(CCCc3ccccc3)C(CCO)C2)c1O (centres undefined)	-25	5	16	12	4	-27
CCN(CC)CCCNC(=S)N1CCN(c2nc(-c3ccc(F)cc3)cs2)CC1	-7	2	10	-11	71*	22
O=C(N/N=C/c1cccc(Oc2ccc([N+](=O)[O-])cc2[N+](=O)[O-])c1)c1cncc(Br)c1	59*	-4	40	45	21	4
COc1ccc(Cc2nnc(NC(=O)C3CCN(C(=O)c4ccco4)CC3)s2)cc1	19	7	9	4	8	4
COc1ccc(CC(=O)Nc2cccc(-c3nnc(-c4cccc(C)c4)o3)c2)cc1OC	61*	16	-8	89*	-56	74
O=C(Oc1ccc2ccccc2c1Br)N1CCCCCC1	66*	-37	-42	65*	-182	-52
CCN1CCN(c2ccc(NC(=O)c3ccc([N+](=O)[O-])o3)cc2Cl)CC1	-9	-37	71*	24	102*	68
COc1ccc(N2CCN(C(=O)c3[nH]c4ccc(OC)cc4c3C)CC2)cc1	6	3	8	12	17	3
COc1ccc(-c2cc(NC=O)c3ncc(-c4ccc(C(C)=O)cc4)n3c2)cc1OC	16	.	.	10	68*	10
COCCN(C(=O)COC(=O)Cc1ccc(Cl)cc1Cl)c1c(N)n(Cc2ccccc2)c(=O)[nH]c1=O	18	7	0	-7	6	-9
CCCOc1ccc(NC(=O)c2c(-c3ccccc3)noc2C)cc1	1	10	-4	-8	9	-8
O=C(N/N=C/c1cccnc1)c1cccc(Br)c1	-14	11	-4	-29	-19	-15
CCn1cnc2cc(NCc3nc4ccccc4n3Cc3ccccc3)ccc21	80*	-11	-8	81*	-199	-7
O=CNc1ccccc1	-4	-2	0	-28	5	6
O=C1C=CC(=Nc2ccc3c(c2)Cc2cc(F)ccc2-3)O1	11	-11	-6	56*	-37	16
